Source: PubChem BioAssay AID1159580 (chemical genetic matrix, 2015)
The whole screen tested about 5,500 compounds, of which about 2,000 (36%) were called active. Another 18% or so got no clear call; they are omitted. Rule as the data show it: active = normalized growth mostly below about 0.91 (no sharp cut-off); inconclusive = no clear call, values can overlap the other calls; inactive = mostly above about 0.92. Some of the results follow.

Test: chemical genetic growth profiling, strain panel (AID 1159580);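 also: tested at 20 µM; growth read once vehicle control cultures reached saturation at 30 °C; 1 = growth at the plate median or of vehicle wells; lower values mean less growth of the strain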
Settings: growth OD
[1] = S. cerevisiae deletion strains, locus YDL101C, strain DUN1, stronger effect = lower value
[2] = S. cerevisiae deletion strains, locus YHR030C, strain SLT2, stronger effect = lower value

Measured: normalized growth

Cc1ccc(NC(=O)CC#N)c(C)c1
inactive: S. cerevisiae deletion strains, locus YAL013W, strain DEP1, stronger effect = lower value 1.01 | S. cerevisiae deletion strains, locus YBR229C, strain ROT2, stronger effect = lower value 1 | [1] 0.979 | S. cerevisiae deletion strains, locus YDL134C, strain PPH21, stronger effect = lower value 1.01 | S. cerevisiae deletion strains, locus YDR150W, strain NUM1, stronger effect = lower value 0.895 | S. cerevisiae deletion strains, locus YEL061C, strain CIN8, stronger effect = lower value 1.03 | S. cerevisiae deletion strains, locus YGR078C, strain PAC10, stronger effect = lower value 1.01 | S. cerevisiae deletion strains, locus YGR229C, strain SMI1, stronger effect = lower value 0.986 | [2] 0.959 | S. cerevisiae deletion strains, locus YHR087W, strain rtc3, stronger effect = lower value 0.995 | S. cerevisiae deletion strains, locus YJR043C, strain POL32, stronger effect = lower value 0.96 | S. cerevisiae deletion strains, locus YJR075W, strain HOC1, stronger effect = lower value 1.04 | S. cerevisiae deletion strains, locus YKL190W, strain CNB1, stronger effect = lower value 0.998 | S. cerevisiae deletion strains, locus YLR039C, strain RIC1, stronger effect = lower value 0.974 | S. cerevisiae deletion strains, locus YLR058C, strain SHM2 (second series), stronger effect = lower value 1 | S. cerevisiae deletion strains, locus YLR085C, strain ARP6, stronger effect = lower value 1.05 | S. cerevisiae deletion strains, locus YLR262C, strain YPT6, stronger effect = lower value 0.973 | S. cerevisiae deletion strains, locus YML094W, strain GIM5, stronger effect = lower value 1.04 | S. cerevisiae deletion strains, locus YMR219W, strain ESC1, stronger effect = lower value 1.02 | S. cerevisiae deletion strains, locus YMR263W, strain SAP30, stronger effect = lower value 0.998 | S. cerevisiae deletion strains, locus YMR307W, strain GAS1, stronger effect = lower value 1.03 | S. cerevisiae deletion strains, locus YNL153C, strain GIM3, stronger effect = lower value 1.01 | S. cerevisiae deletion strains, locus YNL298W, strain CLA4 (second series), stronger effect = lower value 0.988 | S. cerevisiae deletion strains, locus YNL322C, strain KRE1, stronger effect = lower value 1.01 | S. cerevisiae deletion strains, locus YNR030W, strain Alg12, stronger effect = lower value 1.02 | S. cerevisiae deletion strains, locus YOL006C, strain TOP1, stronger effect = lower value 0.951 | S. cerevisiae deletion strains, locus YPL055C, strain LGE1, stronger effect = lower value 1.1 | S. cerevisiae deletion strains, locus YPL241C, strain CIN2, stronger effect = lower value 1.03 | S. cerevisiae deletion strains, locus YPR135W, strain CTF4, stronger effect = lower value 1.01 | S. cerevisiae strains, strain wild type, stronger effect = lower value 0.976

O=C(Nc1ccc(SC(F)(F)F)cc1)Nc1ccc(Oc2cccc(C(F)(F)F)c2)nc1
inactive: S. cerevisiae deletion strains, locus YAR019C, strain CDC15, stronger effect = lower value 0.995 | S. cerevisiae deletion strains, locus YBL105C, strain PKC1, stronger effect = lower value 0.989 | S. cerevisiae deletion strains, locus YBR135W, strain CKS1, stronger effect = lower value 0.992 | S. cerevisiae deletion strains, locus YBR136W, strain MEC1, stronger effect = lower value 0.987 | S. cerevisiae deletion strains, locus YBR160W, strain CDC28, stronger effect = lower value 0.992 | S. cerevisiae deletion strains, locus YDL017W, strain CDC7, stronger effect = lower value 0.996 | S. cerevisiae deletion strains, locus YDL028C, strain MPS1, stronger effect = lower value 0.988 | [1] 0.997 | S. cerevisiae deletion strains, locus YDL108W, strain KIN28, stronger effect = lower value 0.993 | S. cerevisiae deletion strains, locus YDL132W, strain cdc53, stronger effect = lower value 0.995 | S. cerevisiae deletion strains, locus YDL214C, strain PRR2, stronger effect = lower value 0.941 | S. cerevisiae deletion strains, locus YDR052C, strain DBF4, stronger effect = lower value 0.996 | S. cerevisiae deletion strains, locus YDR054C, strain cdc34, stronger effect = lower value 0.994 | S. cerevisiae deletion strains, locus YDR226W, strain ADK1, stronger effect = lower value 0.987 | S. cerevisiae deletion strains, locus YDR477W, strain SNF1, stronger effect = lower value 0.982 | S. cerevisiae deletion strains, locus YER123W, strain YCK3, stronger effect = lower value 0.949 | S. cerevisiae deletion strains, locus YER133W, strain GLC7, stronger effect = lower value 0.95 | S. cerevisiae deletion strains, locus YFL009W, strain cdc4, stronger effect = lower value 0.988 | S. cerevisiae deletion strains, locus YFL029C, strain CAK1, stronger effect = lower value 0.996 | S. cerevisiae deletion strains, locus YFR003C, strain YPI1, stronger effect = lower value 0.991 | S. cerevisiae deletion strains, locus YFR019W, strain FAB1, stronger effect = lower value 0.921 | S. cerevisiae deletion strains, locus YFR028C, strain CDC14, stronger effect = lower value 0.999 | S. cerevisiae deletion strains, locus YGR040W, strain KSS1, stronger effect = lower value 0.975 | S. cerevisiae deletion strains, locus YGR052W, strain FMP48, stronger effect = lower value 0.973 | S. cerevisiae deletion strains, locus YGR092W, strain DBF2, stronger effect = lower value 0.995 | S. cerevisiae deletion strains, locus YHR079C, strain IRE1, stronger effect = lower value 0.883 | S. cerevisiae deletion strains, locus YHR082C, strain KSP1, stronger effect = lower value 1.05 | S. cerevisiae deletion strains, locus YHR205W, strain SCH9, stronger effect = lower value 0.957 | S. cerevisiae deletion strains, locus YIL147C, strain SLN1, stronger effect = lower value 0.994 | S. cerevisiae deletion strains, locus YJL095W, strain BCK1, stronger effect = lower value 0.975 | S. cerevisiae deletion strains, locus YJL128C, strain PBS2, stronger effect = lower value 0.946 | S. cerevisiae deletion strains, locus YJL157C, strain FAR1, stronger effect = lower value 0.937 | S. cerevisiae deletion strains, locus YJR016C, strain ILV3, stronger effect = lower value 1 | S. cerevisiae deletion strains, locus YJR066W, strain TOR1 (second series), stronger effect = lower value 1.02 | S. cerevisiae deletion strains, locus YJR066W, strain TOR1, stronger effect = lower value 1.02 | S. cerevisiae deletion strains, locus YKL048C, strain ELM1, stronger effect = lower value 0.972 | S. cerevisiae deletion strains, locus YKL067W, strain YNK1, stronger effect = lower value 0.956 | S. cerevisiae deletion strains, locus YKL101W, strain HSL1, stronger effect = lower value 0.949 | S. cerevisiae deletion strains, locus YKL193C, strain SDS22, stronger effect = lower value 1 | S. cerevisiae deletion strains, locus YKL203C, strain TOR2, stronger effect = lower value 0.991 | S. cerevisiae deletion strains, locus YLR113W, strain HOG1, stronger effect = lower value 0.873 | S. cerevisiae deletion strains, locus YLR133W, strain CKI1, stronger effect = lower value 0.954 | S. cerevisiae deletion strains, locus YLR403W, strain SFP1, stronger effect = lower value 0.977 | S. cerevisiae deletion strains, locus YML070W, strain DAK1, stronger effect = lower value 0.964 | S. cerevisiae deletion strains, locus YMR001C, strain CDC5, stronger effect = lower value 0.996 | S. cerevisiae deletion strains, locus YMR205C, strain PFK2 (second series), stronger effect = lower value 0.974 | S. cerevisiae deletion strains, locus YMR277W, strain FCP1, stronger effect = lower value 0.996 | S. cerevisiae deletion strains, locus YNL006W, strain LST8, stronger effect = lower value 0.989 | S. cerevisiae deletion strains, locus YNL020C, strain ARK1, stronger effect = lower value 0.947 | S. cerevisiae deletion strains, locus YNL161W, strain CBK1, stronger effect = lower value 0.984 | S. cerevisiae deletion strains, locus YNL183C, strain NPR1, stronger effect = lower value 1.01 | S. cerevisiae deletion strains, locus YNL207W, strain RIO2, stronger effect = lower value 0.996 | S. cerevisiae deletion strains, locus YNL222W, strain SSU72, stronger effect = lower value 0.991 | S. cerevisiae deletion strains, locus YNL307C, strain MCK1 (second series), stronger effect = lower value 0.884 | S. cerevisiae deletion strains, locus YOL078W, strain AVO1, stronger effect = lower value 1 | S. cerevisiae deletion strains, locus YOL136C, strain PFK27, stronger effect = lower value 0.907 | S. cerevisiae deletion strains, locus YOR061W, strain CKA2, stronger effect = lower value 0.983 | S. cerevisiae deletion strains, locus YOR119C, strain RIO1, stronger effect = lower value 1.03 | S. cerevisiae deletion strains, locus YOR231W, strain MKK1, stronger effect = lower value 0.958 | S. cerevisiae deletion strains, locus YOR329C, strain SCD5, stronger effect = lower value 0.984 | S. cerevisiae deletion strains, locus YPL031C, strain PHO85, stronger effect = lower value 0.97 | S. cerevisiae deletion strains, locus YPL153C, strain RAD53, stronger effect = lower value 0.99 | S. cerevisiae deletion strains, locus YPL204W, strain HRR25, stronger effect = lower value 0.958 | S. cerevisiae deletion strains, locus YPL209C, strain IPL1, stronger effect = lower value 0.992 | S. cerevisiae deletion strains, locus YPL256C, strain CLN2, stronger effect = lower value 0.897 | S. cerevisiae deletion strains, locus YPR025C, strain CCL1, stronger effect = lower value 0.988 | S. cerevisiae deletion strains, locus YPR106W, strain ISR1, stronger effect = lower value 0.992 | S. cerevisiae deletion strains, locus YPR111W, strain DBF20, stronger effect = lower value 0.972 | S. cerevisiae deletion strains, strain NNK1, stronger effect = lower value 0.999 | S. cerevisiae deletion strains, strain TSCII, stronger effect = lower value 1
active: [2] 0.769
